Screening data as filed in PubChem BioAssay.
Pf Dd2 growth = inhibitors of Plasmodium falciparum Dd2 growth; P. falciparum Dd2 growth, SYBR Green, 72 h; Potency, µM (doses to about 28.9 µM), without a hit: top-dose activity, negative = inhibition, usual class: inhibitors; 120,000 tested, 4.3% active; AID 1347417; active means well fitted inhibition curve with a large enough effect;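 further: plate controls were DMSO vehicle for no effect and reference drug for full effect; nearly all actives have a fitted effect of over 65% in size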
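Infected erythrocytes (Dd2, 0.3% parasitemia, 2.5% hematocrit final) are added to compound in RPMI-1640/Albumax II medium, grown 72 h at 37C in low oxygen, then lysed with saponin/Triton-X containing SYBR Green and read by fluorescence.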
* = called active by the depositor; i = inactive; [ ] = another dose, or the depositor's remark. The full list was thinned out, with hits kept by preference. Potency means the concentration at half of the fitted maximal effect.

SMILES	Pf Dd2 growth
CCC(=O)Nc1ccc(C2(C(=O)NCC(C)C)CCCCC2)cc1	-0.6%
CCOC(=O)c1ccccc1NC(=O)N(Cc1ccc(C)cc1)Cc1cccn1-c1nnc(N2CCCC2=O)s1	-18.6%
COc1ccc(NC2CCCN(C(=O)c3ccccc3C(F)(F)F)C2)cc1OC (stereo not drawn)	i
COc1ccc(CN2CC[C@H]3COC(=O)N3c3ccccc3C2)cc1	i
O=C(Nc1ccc2c(c1)OCO2)C1CCCN(c2cnn(Cc3ccccc3)c(=O)c2)C1 (stereo not drawn)	10µM*
O=Cc1ccccc1-c1ccccc1F	0.7%[44.1 µM]
COc1ccc(NC(=O)C2CC(=O)N(c3n[nH]c4cccc(F)c34)C2)c(OC)c1 (stereo not drawn)	-17.3%
COCCN(CCOC)CC[C@@H]1CC[C@H](O)[C@@H](C(=O)N2CCOCC2)O1	3.6%[44.1 µM]
O=C(c1cccnc1)N1CCC(OC2CCN(Cc3ccccc3)CC2)CC1	-15.9%
Cc1noc(C)c1C1CCCN1C(=O)Cc1nc(-c2cccnc2)n[nH]1 (stereo not drawn)	-6.7%
COC[C@H]1C[C@@H](NC(=O)C(C)C)[C@H](O)[C@@H]1O	35.9%[44.1 µM]
CC(C)c1ccc(NC(=O)O[C@@H]2CO[C@H]3[C@@H]2OC[C@@H]3NC(=O)c2ccccc2)cc1	6.6%[44.1 µM]
CC(C)c1nc2c(c(-c3ccc(O)cc3)n1)CN(C(=O)c1ccccc1)CC2	-13.2%
O=C(c1cccnc1)N1CCC2(CC1)NCCc1c2[nH]c2ccccc12	-13.1%
O=C(O)CCn1ncc2cc(OC3CCN(C(=O)Oc4ccccc4)CC3)ccc21	i
O=C(O)c1cccc(-c2cc(C(F)(F)F)ccc2Cl)c1	4.3%
CC(=O)Nc1cccc(C(=O)N2CCC(n3cc(-c4nc(-c5ccccc5)no4)nn3)C2)c1 (stereo not drawn)	4.47µM*
COc1ccc(-c2nn(-c3ccccc3C)cc2CN2CCCN(C)CC2)cc1F	7.94µM*
Cc1noc(-c2cn(C3CCN(C(=O)C(C)Oc4ccccc4)CC3)nn2)n1 (stereo not drawn)	i
Cc1cnc(C(=O)N2CCCCCCNC(=O)[C@@H]3C[C@@H](C(=O)N4CCc5ccccc5C4)C[C@@H]32)cn1	-16.3%
COc1cccc(NC(=O)C2CCCN(Cc3cccnc3)CCC(=O)NCC2)c1 (stereo not drawn)	-19.8%
CC1=C[C@@H](CO)[C@H](C(C)C)C[C@H]1Cc1nnc(-c2ccc(N(C)C)cc2)o1	2µM*
Cc1cc(CNC(=O)[C@@H]2CCC[C@@H](NCc3cccnc3)CN(C)C(=O)C2)no1	-21.2%[44.1 µM]
COCCNC(=O)C1CC(c2ccccc2)CN(C(=O)NCc2ccccc2)C1 (stereo not drawn)	-23.0%
O=C(c1cccnc1CCC1COc2ccccc2O1)N1CCCC1 (stereo not drawn)	-11.7%
SMILES	Pf Dd2 growth
CC(C)NC[C@H]1O[C@@H]2C[C@@H](CC(=O)N3CCOCC3)O[C@@H]2[C@@H]1O	23.3%[44.1 µM]
O=[S+]([O-])(c1ccccc1)N1CC2(COCCN(Cc3ccsc3)C2)C1	15.4%[44.1 µM]
O=[S+]1([O-])NCC2(CCCN(Cc3ccc(F)cc3)C2)Nc2ccccc21 (stereo not drawn)	i
CN(C)CCC(=O)N1Cc2ccccc2CC2(CCCCN2C)C1 (stereo not drawn)	-34.0%
CCCN1CCc2[nH]cnc2C12CCN(C(=O)c1cnn3ccccc13)CC2	13.6%
CN(Cc1ccc(OC(F)(F)F)cc1)C1CCc2ccccc21 (stereo not drawn)	-12.0%[44.1 µM]
O=C(COc1cccc(-c2nnc3n2CCCC3)c1)Nc1ccc(Cl)cc1F	-29.2%
CCC(=O)N1CCc2cc(Br)cc(S(=O)(=O)N3CCCC(C(=O)Nc4cccc(F)c4)C3)c21 (stereo not drawn)	3.55µM*
COc1ccc(CN2Cc3cc(NC(=O)c4ccc(F)cc4)ccc3OC(C)C2=O)c(OC)c1 (stereo not drawn)	i
O=S(=O)(c1ccccc1)c1nc(-c2cccs2)oc1SCc1ccc(F)cc1	3.1%
Cc1cccc(Nc2ncncc2-c2nc(-c3ccccc3)no2)c1C	-11.0%
O=C(c1ccc(Cl)cc1)N1CC2(CCN(C3CCCCC3)CC2)Cc2ccccc21	7.08µM*
COCc1nc(C2CCCN(C(=O)CCc3ccccc3)C2)no1 (stereo not drawn)	31.4%
Cc1ccc(NC(=O)N2CCC(N3CC4CC(C3)[C@H]3CCCC(=O)N3C4)CC2)cc1F (stereo partly drawn)	17.5%
Cc1ccc(NC(=O)c2sc(-n3nc(C)c(Cc4ccc5c(c4)OCO5)c3C)nc2C)cc1Cl	-18.9%
Cc1ccsc1C(=O)NCC1Cn2cccc2CN1C (stereo not drawn)	-9.3%
CCCC(=O)N1Cc2ccccc2CC2(CCCCN2CC)C1 (stereo not drawn)	10µM*
CN1C[C@H](NCc2nccn2C)CCC[C@@H](C(=O)N(C)Cc2cccnc2)CC1=O	28.0%[44.1 µM]
Cc1ccsc1CN1CCCCCNC(=O)CC1c1ccccc1 (stereo not drawn)	7.08µM*
COCCN1Cc2[nH]nc(-c3ccsc3)c2CC1=O	1.4%[44.1 µM]
Oc1ccc(-c2nc(C3CC3)nc3c2CCN(Cc2ccc(OC(F)(F)F)cc2)CC3)cc1	-1.6%
CC(=O)N1CCN(C2CCNCC2)C(=O)C1	i
CCc1ccc(CNC(=O)CN2C(=O)NC3(CCCCC3)C2=O)cc1	-16.7%
CCN1c2cc(C(=O)Nc3ccc(OC)c(OC)c3)ccc2C(=O)N2CCCC21 (stereo not drawn)	-10.0%
CC(C)C(=O)N1CCc2c(n(Cc3ccccc3)n(-c3ccccc3)c2=O)C1	5.5%[44.1 µM]
SMILES	Pf Dd2 growth
O=C1N(Cc2ccccc2F)CCOC12CCN(Cc1ccc(F)cc1F)CC2	2.51µM*
CC1=C(C(=O)N2CCOC(CCCc3ccccc3)C2)OCCO1 (stereo not drawn)	-13.5%
CCOc1ccc(NC(=O)c2c(NCc3ccc(C)o3)sc3c2CCC(C)C3)cc1 (stereo not drawn)	11.2µM*
Cc1noc(C)c1-c1cc2cc(C(C)C)oc2c(NC2CCOCC2)n1	11.2µM*
CC(=O)N1CCCN(C(=O)c2cnc3cc(C)nn3c2)CC1	14.0%[44.1 µM]
Cc1cc(C)c(S(=O)(=O)NCCn2c(C)cnc2C2CC2)cc1C	11.2µM*
COc1ccccc1N1CCN([C@@H]2[C@H](O)[C@H](CO)O[C@@H]2CNC(C)=O)CC1	-3.6%
CC1=C[C@@H](CNC(=O)C2CCCCC2)[C@H](C(C)C)C[C@H]1Cc1nc2c(C)cccc2[nH]1	-25.3%[44.1 µM]
CC(C)c1nc(-c2ccc(C(=O)N[C@@H]3COCC[C@@H]3OCC3CC3)cc2)no1	i
CC1=C[C@@H](CN2CCC(O)CC2)[C@H](C(C)C)C[C@H]1Cc1nnc(-c2ccc(N(C)C)cc2)o1	3.55µM*
Cc1ccc(C(=O)N2CCC(Cn3c(C)cnc3C3CCC3)CC2)cn1	-7.7%
O=C1COCCN1C1CCN(Cc2ccc(C(F)(F)F)cc2)CC1	-4.1%
Cc1cccc(C2N3CC4(C(C)C)CN2CC(C(C)C)(C3)C4=O)c1 (stereo not drawn)	-19.1%
CC(C)C12CN3CC(C(C)C)(CN(C1)C3c1ccc(Cl)cc1)C2=O (stereo not drawn)	-12.9%
CC1(C)C(C(=O)N2CCC3(CC2)Nc2ccccc2NC3=O)C1(C)C	-4.3%
CCCc1nnc(NC(=O)C2c3ccccc3C(=O)N(CCOC)C23CCCCC3)s1 (stereo not drawn)	10µM*
COc1ccc(-c2csc3ncnc(Nc4cccc(F)c4)c23)cc1	46.7%
O=C(NC1CC1)c1ccccc1OC1CN(Cc2ccc(F)c(F)c2)C1	i
CN1C(=O)C(CC(=O)NCC2CCN(Cc3ccc(F)cc3)CC2)=C2CCCCC21 (stereo not drawn)	5.01µM*
Cc1ccccc1CNC(=O)c1ccc(Cn2c(SCc3ccccc3)nc3cccnc32)cc1	11.2µM*
